SMILES strings stand for the structures. Counter-ions that a name gives are not always drawn. A number with no mark means an inactive call.

This test relates to NCI-H1688. Nature of the test: inhibition of cell viability relative to untreated control (fraction); higher = stronger growth inhibition, active = 0.5 or more. The conditions noted are these: 30 µM; 24 h. In short, it runs like this: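 Values are inhibition of cell viability expressed as a fraction, derived from viability normalised to untreated cells. NCI-H1688 small cell lung cancer cells in 96-well plates were exposed to a natural compound library (TargetMol) at 30 µM for 24 h at 37°C with 5% CO2, and Cell Counting Kit-8 absorbance at 450 nm was then read.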
On to `COc1ccc(-c2cc(=O)c3c(O)cc(O[C@@H]4O[C@H](CO[C@@H]5O[C@@H](C)[C@H](O)[C@@H](O)[C@H]5O)[C@@H](O)[C@H](O)[C@H]4O)cc3o2)cc1O` [Diosmin], for which the “inhibition of cell viability” value was -0.00104.
Next, `C=CCc1ccc(O)c(-c2ccc(O)c(CC=C)c2)c1` [Honokiol]: 0.844 (active).
For `O=C(O)c1cc(O)c(O)c(O)c1` [Gallic acid], the “inhibition of cell viability” value was 0.44.
Consider `CCOC(=O)C1=C[C@]2(CC)CCCN3CCc4c(n1c1ccccc41)[C@@H]32` [Vinpocetine], for which the “inhibition of cell viability” value was -0.174.
Next, `O=c1ccc2ccccc2o1` [Coumarin]: -0.151.
Next, `COc1ccc(/C=C\c2cc(OC)c(OC)c(OC)c2)cc1O` [Combretastatin A4]: 0.823 (active); `O=C(O)/C=C/c1ccc(O)c(O)c1` [Caffeic Acid]: -0.0219; `O=c1c2cc(O)c(O)cc2oc2cc(O)c([C@@H]3O[C@H](CO)[C@@H](O)[C@H](O)[C@H]3O)c(O)c12` [Mangiferin]: -0.186.
Next, `COc1cc2c(=O)c(-c3ccc(O)cc3)coc2cc1O[C@@H]1O[C@H](CO)[C@@H](O)[C@H](O)[C@H]1O` [Glycitin]: 0.491; `O=c1oc2ccccc2c(O)c1Cc1c(O)c2ccccc2oc1=O` [Dicumarol]: 0.308; `CC1(C)CCCC2(C)OC(=O)C=C12` (centres undefined) [Dihydroactinidiolide]: 0.194.
As to `C[C@@H]1CC[C@]2(C(=O)O[C@@H]3O[C@H](CO)[C@@H](O)[C@H](O)[C@H]3O)CC[C@]3(C)C(=CC[C@@H]4[C@@]5(C)CC[C@H](O)[C@@](C)(CO)[C@@H]5CC[C@]43C)[C@@H]2[C@]1(C)O` [Pedunculoside], the “inhibition of cell viability” value was 0.134.
As for `CC(C)=CCC[C@](C)(O[C@@H]1O[C@H](CO)[C@@H](O)[C@H](O)[C@H]1O)[C@H]1CC[C@]2(C)[C@@H]1[C@H](O)C[C@@H]1[C@@]3(C)CC[C@H](O)C(C)(C)[C@@H]3[C@@H](O[C@@H]3O[C@H](CO)[C@@H](O)[C@H](O)[C@H]3O)C[C@]12C` [Ginsenoside Rg1], the “inhibition of cell viability” value was -0.0362.
The result for `O=C(O)CCCCCCCC(O)C(O)CCCCCCO` (centres undefined) [Aleuritic Acid] reads -0.54.
The result for `C[C@]12CC[C@@H]3c4ccc(O)cc4CC[C@H]3[C@@H]1CC[C@@H]2O` [Estradiol] reads 0.296; that for `C[N+]1(C)CCCC1C(=O)O` (centres undefined), 0.205.
Next, `COc1cc2c(c(OC)c1OC)-c1c(cc(OC)c(OC)c1OC)CC(C)C(C)C2` (centres undefined) [Schizandrin A]: -0.0474; `COC(=O)c1ccc(O)c(OC)c1` [Methyl Vanillate]: -0.221.
With `O=C1C[C@@H](c2ccccc2)Oc2cc(O)cc(O)c21` [Pinocembrin], the “inhibition of cell viability” value is -0.374.
The result for `O=C1c2ccccc2C(=O)c2c1ccc(O)c2O` [Alizarin] reads 0.344.
Consider `COc1ccc(-c2oc3c(CC=C(C)C)c(O[C@@H]4O[C@H](CO)[C@@H](O)[C@H](O)[C@H]4O)cc(O)c3c(=O)c2O[C@@H]2O[C@@H](C)[C@H](O)[C@@H](O)[C@H]2O)cc1` [Icariin], for which the “inhibition of cell viability” value was 0.041.
Next, `c1ccc2c(Cc3c[nH]c4ccccc34)c[nH]c2c1` [3,3'-Diindolylmethane]: 0.12; `C[C@H]1O[C@@H](O[C@H]2[C@@H](O)C[C@H](O[C@H]3[C@@H](O)C[C@H](O[C@H]4CC[C@@]5(C)[C@H](CC[C@@H]6[C@@H]5CC[C@]5(C)[C@@H](C7=CC(=O)OC7)CC[C@]65O)C4)O[C@@H]3C)O[C@@H]2C)C[C@H](O)[C@@H]1O` [Digitoxin]: 0.981 (active); `C[n+]1cccc(C(=O)[O-])c1` [Trigonelline hydrochloride]: -0.14.
Turning to `O=C(O)/C=C/CCCCCCCO` [10-Hydroxy-2-decenoic acid], the “inhibition of cell viability” value is 0.323.
Next, `Cc1cccc2c3c(ccc12)C1=C(C(=O)C3=O)[C@@H](C)CO1` [Dihydrotanshinone I]: 0.992 (active); `Cc1ncc(CO)c(CO)c1O` [Pyridoxine hydrochloride]: 0.171.
In the case of `O=c1cc(-c2ccccc2)oc2cc(O)c(O)c(O)c12` [Baicalein], the “inhibition of cell viability” value was 0.728 (active).
The result for `O=c1c(-c2ccc(O)cc2)coc2c([C@@H]3O[C@H](CO)[C@@H](O)[C@H](O)[C@H]3O)c(O)ccc12` [Puerarin (Kakonein)] reads 0.109.

The values are drawn from the supplement of paper PMC11634586.
